Compound activity (PubChem)
The list is not random: actives were taken first. Their share in the collection is about 11%.
L3MBTL1 inh = blocks human L3MBTL1. Q9Y468. AlphaScreen L3MBTL1–H3K9me1 peptide binding. Potency, µM (doses to about 57.1 µM), for the others: top-dose activity, negative = inhibition, hits mostly inhibitors. 230,000 tested, 0.66% active. AID 485360; note: % is set by controls: 0 for no effect and ±100 for the full control effect; nearly all actives have a fitted effect of over 60% in size
Target sequence (Q9Y468 whole entry, looked up): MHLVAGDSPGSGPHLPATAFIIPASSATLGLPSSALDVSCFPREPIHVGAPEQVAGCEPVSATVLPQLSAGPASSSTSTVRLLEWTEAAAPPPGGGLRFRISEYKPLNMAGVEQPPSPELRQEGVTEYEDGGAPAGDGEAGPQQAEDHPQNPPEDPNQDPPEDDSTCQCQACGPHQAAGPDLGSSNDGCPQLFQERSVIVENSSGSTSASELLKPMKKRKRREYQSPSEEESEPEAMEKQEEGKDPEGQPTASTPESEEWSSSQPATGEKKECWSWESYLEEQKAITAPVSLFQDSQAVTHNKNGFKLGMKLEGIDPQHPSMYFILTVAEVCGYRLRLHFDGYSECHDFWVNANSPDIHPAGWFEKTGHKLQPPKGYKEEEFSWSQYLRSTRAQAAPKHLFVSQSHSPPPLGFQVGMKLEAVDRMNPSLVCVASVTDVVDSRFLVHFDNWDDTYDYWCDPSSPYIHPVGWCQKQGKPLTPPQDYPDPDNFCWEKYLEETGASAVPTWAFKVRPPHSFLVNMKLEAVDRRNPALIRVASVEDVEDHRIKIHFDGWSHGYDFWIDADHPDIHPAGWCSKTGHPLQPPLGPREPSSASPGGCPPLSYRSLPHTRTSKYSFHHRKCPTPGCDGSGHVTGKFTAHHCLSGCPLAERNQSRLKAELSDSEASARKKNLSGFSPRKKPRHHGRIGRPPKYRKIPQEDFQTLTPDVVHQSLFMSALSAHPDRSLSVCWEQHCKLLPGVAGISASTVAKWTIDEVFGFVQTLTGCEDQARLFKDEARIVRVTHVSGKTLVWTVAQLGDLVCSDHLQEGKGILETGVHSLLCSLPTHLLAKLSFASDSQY
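First, the protein-peptide complex forms for 30 min at room temperature (L3MBTL1 50 nM, biotinylated H3K9me1 peptide 75 nM). Next, compounds are pin-transferred and incubated 30 min. Finally, AlphaScreen beads are added and read after 30 min.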
JMJD2A Tudor inh = inhibitors of human JMJD2A Tudor domain; AID 504339; AlphaScreen JMJD2A-Tudor / H3K4me3 peptide binding; O75164; 390,000 tested, 4.4% active; Potency, µM (top dose mostly 114 µM), inactives show at the highest dose activity change, negative = inhibition, hits mostly inhibitors; note: % is set by controls: 0 for no effect and ±100 for the full control effect; nearly all actives have a fitted effect of over 50% in size
G9a block = inhibitors of human histone lysine methyltransferase G9a | G9a H3K9 monomethylation, AlphaScreen, 2 h | Potency, µM (top dose mostly 102 µM), for the others: at the highest dose activity, negative = inhibition, actives largely listed as inhibitors | 350,000 tested, 8.8% active; note: % is set by controls: 0 for no effect and ±100 for the full control effect; nearly all actives have a fitted effect of over 75% in size
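AlphaScreen read-out: biotin-H3K9 peptide (500 nM) methylation by 20 nM enzyme with 20 uM SAM, 2 h at room temperature after 15 min compound preincubation; anti-monomethyl H3K9 antibody plus donor/acceptor beads, 10 min dark.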
HP1b chromo inh = HP1-beta chromodomain-methylated histone interaction inhibition; P83916; AlphaScreen HP1-beta / biotin-H3K9me3 peptide binding; Potency, µM (top dose mostly 114 µM), for the others: top-dose activity change, negative = inhibition, most hits filed as inhibitors; 390,000 tested, 0.56% active; note: nearly all actives have a fitted effect of over 70% in size
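HP1-beta protein (50 nM final) preincubated 30 min at room temperature with biotinylated H3(1-18)K9me3 peptide (50 nM) in PBS pH 7.4, 0.01% Tween-20, then compound added for 30 min. AlphaScreen streptavidin donor/nickel chelate acceptor beads (10 ug/mL final), 30 min dark, luminescence read.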
BAZ2B inh = BAZ2B (human) inhibition. Q9UIF8. AlphaScreen BAZ2B-H3K14Ac peptide displacement. Potency, µM (doses to about 114 µM), for inactives: at the highest dose activity change, negative = inhibition, most hits filed as inhibitors. 360,000 tested, 4.4% active. AID 504333; note: % is set by controls: 0 for no effect and ±100 for the full control effect; nearly all actives have a fitted effect of over 60% in size
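In this displacement format the biotinylated H3(5-23) peptide acetylated at Lys14 serves as ligand at 50 nM, with BAZ2B at 50 nM in PBS pH 7.4 containing 0.01% Tween-20. Donor and acceptor beads are 10 ug/mL final.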
An asterisk follows results filed as active; ? = inconclusive; / = no result shown; ! = repeats disagree; [ ] = remark or other dose. Calls come from the whole dose curve; as a rule, active = well fitted inhibition curve with a large enough effect; inconclusive = small, poorly fitted or top-dose-only effect; inactive = no such curve, though single readings can be large or run the other way. Potency is the fitted concentration of half-maximal effect.

SMILES | L3MBTL1 inh | JMJD2A Tudor inh | G9a block | HP1b chromo inh | BAZ2B inh
COc1ccc(CC(=O)NNC(=O)CSc2nnc(C)n2-c2ccccc2)cc1 | 4.9% | -35.2% | ? | 21.0% | 7.4%
CCc1ccccc1NC(=O)CN1C(=O)C2CCCN2c2ccc(S(=O)(=O)N(CC)CC)cc21 (stereo not drawn) | / | -2.9% | ? | 10.1% | -3.3%
CC(C)(C)c1ccc(S(=O)(=O)N2CCN(c3nc(-c4ccccc4)nc4ccccc34)CC2)cc1 | / | -2.1% | / | 25.8% | /
CC(NS(=O)(=O)c1ccc(Br)cc1)C(=O)NCCc1ccccc1 (stereo not drawn) | -0.5% | -15.4% | 39.8µM* | 18.1% | -5.9%
CC(C)c1nc2sc3c(SCC(=O)NCc4ccco4)ncnc3c2c2c1CCC2 | ? | 56.2µM* | 44.7µM* | -5.1% | 56.2µM*
O=c1c(OC2OC(CO)C(O)C(O)C2OC2OC(CO)C(O)C(O)C2OC2OC(CO)C(O)C(O)C2O)c(-c2ccc(O)c(O)c2)oc2cc(O)cc(O)c12 (stereo not drawn) | / | 31.6µM* | ? | -8.9% | ?
COc1ccc(Oc2ncc3ncc(=O)n(Cc4ccc(F)cc4)c3n2)cc1 | / | / | -4.9%[12.7 µM] | / | /
Cc1ccccc1NC(=O)Cn1c(SCC(=O)Nc2ccc(F)cc2)nc2ccccc21 | / | 4.0% | 4.4%[12.7 µM] | 43.0% | -16.1%
O=C1CCSc2cccc3cccc(c23)N1 | -4.9% | -7.7% | -32.2%[59 µM] | 5.5% | -24.0%
COCCNc1oc(-c2ccco2)nc1S(=O)(=O)c1ccccc1 | / | -15.1% | ? | 24.2% | -10.3%
CCCOc1ccc(N2C(=O)CC(N(CCc3ccccc3)C(=O)c3ccccc3)C2=O)cc1 (stereo not drawn) | 20.0% | -7.5% | / | 24.6% | -5.9%
CC(C)C(=O)Nc1cc(S(=O)(=O)N2CCOCC2)ccc1N1CCCCC1 | -1.8% | -25.5% | / | ? | /
Cc1ccc(Cn2c(SCC(=O)C(C)(C)C)nc3ccsc3c2=O)cc1 | / | -9.3% | -1.4%[59 µM] | 33.0% | -7.9%
COc1cccc(-c2cn3c(n2)sc2cc(C(=O)NCCc4ccc(OC)c(OC)c4)ccc23)c1 | / | -22.7% | -0.8%[59 µM] | -3.8% | -17.6%
C=CCn1c(SCC(=O)Nc2nnc(C)s2)nnc1-c1cccnc1 | / | 56.2µM* | -42.8% | 8.8% | -35.0%
CCOCCCNC(=S)N1CCC(C(=O)c2ccc(C)cc2)CC1 | -11.1% | -9.5% | -9.0% | 38.4% | -2.7%
Cc1ccc(-c2cc(C(=O)OCC(=O)N(C)c3c(N)n(Cc4ccccc4)c(=O)[nH]c3=O)c3ccccc3n2)o1 | 7.1% | -15.8% | ? | 29.9% | 9.8%
O=C(c1ccccc1)c1ccc(OCC(O)CN2CCCCC2)cc1 (stereo not drawn) | -3.5% | 4.0% | 10.5%[59 µM] | 31.5% | 12.6%
CN(C)c1ccc(NC(=O)CSc2nc(N)c(C(=O)Nc3ccc(N(C)C)cc3)s2)cc1 | ? | ? | ? | ? | 20µM*
COc1ccc(NCc2nn(CC(=O)c3ccc(Br)cc3)c3[n+]2CCCCC3)cc1 | -19.3% | 44.7µM* | 35.5µM* | -16.7% | 35.5µM*
Cc1cc(C)c(OCCN(C)Cc2ccccc2)c(Br)c1 | 10.5% | -0.4% | 19.8%[59 µM] | 53.6% | 6.2%
Cc1ccc(C)c(NC(=O)CSc2nc(=O)n(CCN3CCOCC3)c3c2CCCC3)c1 | -2.4% | -2.8% | 0.8%[0.501 µM] | 41.0% | -3.2%
O=C(C1=C(O)C(=O)N(CCN2CCOCC2)C1c1cccs1)c1cc2ccccc2o1 (stereo not drawn) | / | -11.9% | / | 21.9% | /
COc1cccc(-c2nnc(SCC3CNC(=O)O3)n2-c2ccc(Cl)cc2)c1 (stereo not drawn) | -7.2% | -12.7% | 14.1µM* | 26.1% | 12.0%
CCOC(=O)c1[nH]cnc1C(=O)Nc1ccncc1 | / | 28.2µM* | ? | 1.0% | 50.1µM*
SMILES | L3MBTL1 inh | JMJD2A Tudor inh | G9a block | HP1b chromo inh | BAZ2B inh
Cc1ccc(OCC(=O)Nc2ccc(N3CCCC3)cc2)cc1C | -23.7% | 31.6µM* | 11.2µM* | ? | 28.2µM*
COc1ccc(-n2c(Cc3cccn3C)nnc2SCC(=O)Nc2ccc(C(C)=O)cc2)cc1 | / | -25.4% | 50.1µM* | 9.6% | ?
CC(C)(C)NC(=O)COc1ccc(CNCCc2ccccc2)cc1 | 8.5% | -4.3% | 16.7%[12.7 µM] | 32.2% | -16.6%
CCCCC(=O)NC(=S)Nc1c(C)cc(Br)cc1C | -1.0% | ? | 10µM* | 26.0% | -22.1%
O=C(CSc1nnc(-c2ccncc2)o1)Nc1nncs1 | / | 31.6µM* | 14.7% | 17.8% | -22.3%
COC(=O)C1=C(N)Oc2cc(C)n(CC3CCCO3)c(=O)c2C1c1ccccc1OC (stereo not drawn) | 0.5% | 6.4% | 3.5%[12.7 µM] | 27.7% | -8.6%
CCOc1cc(C(c2c(C)[nH][nH]c2=O)c2c(C)[nH][nH]c2=O)ccc1OC(=O)c1cccc([N+](=O)[O-])c1 | / | ? | 3.55µM* | -13.9% | -35.5%
COc1ccc(N=C2NN=C(c3ccc4c(c3)OCCO4)CS2)cc1 | / | ? | 44.7µM* | ? | ?
Cc1c([N+](=O)[O-])cnc(Sc2ccccc2)c1[N+](=O)[O-] | / | 39.8µM* | / | ? | /
Cc1cccc(CCNC(=O)c2ccc(CSCc3cccc(Cl)c3)o2)c1 | / | 36.5% | 0.6%[59 µM] | 38.3% | 19.4%
COc1ccc(OC)c(NC(=O)NC2(C(F)(F)F)Oc3ccccc3O2)c1 | -15.2% | -17.6% | 7.94µM* | 14.3% | -2.3%
O=[N+]([O-])c1ccc(C2Oc3ccccc3C3CC(c4ccccc4)=NN32)s1 (stereo not drawn) | -13.2% | / | 10µM* | / | ?
Cc1cc(SCC(=O)N(C)CC(=O)Nc2ccc(F)cc2)nc2ccccc12 | 4.1% | -16.6% | 12.9% | 1.0% | -6.5%
CC1(C)Cc2ccccc2C2CC(O)C(=O)N21 (stereo not drawn) | -6.2% | 89.1µM* | 22.4µM* | -13.3% | -29.6%
CC(C)(C)c1ccccc1NC(=O)CN1C(=O)NC(Cc2ccccc2)C1=O (stereo not drawn) | 35.0% | -9.6% | -4.2%[0.501 µM] | 19.6% | 70.8µM*
